Reference: publication PMC4336329 (PLoS ONE, 2015)
Out of some 310,000 compounds screened, about 14,000 (4.5%) showed an effect of 50% or more. Effects have a minus sign here. The entries come from a sample that favours strong results as a whole.

Target: human ether-à-go-go-related gene (hERG) potassium channel (human, UniProt Q12809)
Experiment: primary screen, population patch clamp on CHO cells stably expressing hERG; higher = less effect of the substance
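Also: peak tail current of the secondary pulse compared with the same well before compound.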

Sequence of human ether-à-go-go-related gene (hERG) potassium channel (Q12809 whole entry, looked up): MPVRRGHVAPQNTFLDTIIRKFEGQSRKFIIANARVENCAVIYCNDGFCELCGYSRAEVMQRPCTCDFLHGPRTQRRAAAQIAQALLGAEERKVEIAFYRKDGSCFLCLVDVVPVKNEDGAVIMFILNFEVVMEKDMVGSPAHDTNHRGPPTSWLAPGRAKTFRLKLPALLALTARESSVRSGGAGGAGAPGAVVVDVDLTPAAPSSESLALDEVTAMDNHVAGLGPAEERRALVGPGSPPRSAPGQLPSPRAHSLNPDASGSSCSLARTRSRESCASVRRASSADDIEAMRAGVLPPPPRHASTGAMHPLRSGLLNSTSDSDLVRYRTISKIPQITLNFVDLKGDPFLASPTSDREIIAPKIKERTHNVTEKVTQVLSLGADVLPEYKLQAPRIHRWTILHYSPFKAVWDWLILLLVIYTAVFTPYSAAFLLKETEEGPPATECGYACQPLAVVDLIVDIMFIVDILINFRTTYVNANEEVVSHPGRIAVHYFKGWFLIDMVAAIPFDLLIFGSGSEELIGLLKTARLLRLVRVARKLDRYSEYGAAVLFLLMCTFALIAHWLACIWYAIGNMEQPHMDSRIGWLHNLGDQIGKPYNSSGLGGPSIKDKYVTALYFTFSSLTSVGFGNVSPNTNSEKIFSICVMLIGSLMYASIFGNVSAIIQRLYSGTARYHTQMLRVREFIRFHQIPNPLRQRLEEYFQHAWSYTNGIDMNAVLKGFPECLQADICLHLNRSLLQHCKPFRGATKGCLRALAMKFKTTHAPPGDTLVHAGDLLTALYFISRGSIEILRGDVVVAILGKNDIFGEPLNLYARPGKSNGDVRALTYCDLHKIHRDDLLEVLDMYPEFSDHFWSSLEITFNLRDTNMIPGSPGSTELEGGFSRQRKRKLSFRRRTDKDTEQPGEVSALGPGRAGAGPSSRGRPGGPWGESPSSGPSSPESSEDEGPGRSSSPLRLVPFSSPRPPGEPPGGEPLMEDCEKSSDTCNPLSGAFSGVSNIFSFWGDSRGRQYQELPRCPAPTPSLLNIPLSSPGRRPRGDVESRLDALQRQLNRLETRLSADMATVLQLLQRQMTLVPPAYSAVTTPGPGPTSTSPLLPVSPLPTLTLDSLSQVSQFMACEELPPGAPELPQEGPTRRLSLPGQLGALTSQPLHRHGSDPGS

| Structure (SMILES) | hERG current change (%, negative = inhibition) at 10uM [%] |
| --- | --- |
| COc1ccccc1N1CCN(C2CCCN(C(=O)c3oc(C)cc3C)C2)CC1 (stereo not drawn) | -47.9 |
| Cc1ccc(N(CC(O)CN2C(=O)NC(C)(C)C2=O)S(=O)(=O)c2ccc([N+](=O)[O-])cc2)cc1 (stereo not drawn) | -32.7 |
| Cc1ccccc1C(=O)Nc1nnc(CC(=O)N/N=C/c2cn(Cc3ccccc3)c3ccccc23)s1 | 12.6 |
| c1ccc(Cn2cc(-c3ccccc3)cn2)cc1 | -2.61 |
| CCN(CC)Cc1c(O)ccc2c(=O)c(-c3ccc(Cl)cc3)coc12 | -58.4 |
| O=C(Cc1cccs1)Nc1nnc(SCC(=O)NC2CCCCC2)s1 | 7.84 |
| COc1ccc(C2=NS(=O)(=O)N(C)C(C(=O)NCc3ccccn3)=C2)cc1 | -33.9 |
| Cc1noc(/C=C/c2nn(C)cc2Cl)c1[N+](=O)[O-] | 16.6 |
| CCc1cccc2c(C(=O)CSc3nncn3C)c[nH]c12 | 7.69 |
| CCC(CNc1cc(OC)cc2cccnc12)NC1CCCCC1 (stereo not drawn) | -26.2 |
| Cc1ccc(S(=O)(=O)N2CCC(C(=O)OCC(=O)N3CCC(C)CC3)CC2)cc1C | 7.85 |
| O=C1N(Cc2cccnc2)C[C@@H]2C[C@@H](c3cccc(C(F)(F)F)c3)N3CCC[C@@]123 | -10.3 |
| CC(C(=O)N1CCN(c2ccccc2)CC1)N1C(=O)C2CC=CCC2C1=O (stereo not drawn) | 7.43 |
| O=C(Cn1nc(-c2ccccc2)nc1-c1ccccc1)OC1CCCCC1 | 7.88 |
| Cc1csc(NC(=O)CSc2nc(=O)n(CCN(C)C)c3c2CCCC3)n1 | -55.9 |
| CCOC(=O)c1ccccc1NC(=O)c1cccc([N+](=O)[O-])c1 | 12.5 |
| Cc1cc(-c2ccc(C)c(S(=O)(=O)NCc3ccc(Br)cc3)c2)on1 | -31 |
| CC(C)n1c(N2CCN(CC(=O)NCc3cccs3)CC2)nc2ccccc21 | -60.8 |
| COc1ccc(CNS(=O)(=O)c2ccc(S(=O)(=O)NC3CC3)cc2)cc1 | 17.9 |
| O=S(=O)(c1ccccc1F)N1CCN(Cc2cc3c(cc2O)OCO3)CC1 | -11.8 |
| COc1ccc(CCNC(=O)C2CCN(S(=O)(=O)N3CCC4(CC3)OCCO4)CC2)cc1OC | 1.93 |
| Cc1ccc(S(=O)(=O)CCC(=O)OCC(=O)N2CC(=O)Nc3ccccc32)cc1 | -22.1 |
| CC(C)c1nc2sc3c(SCC(N)=O)ncnc3c2c2c1CCC2 | 11.9 |
| Nc1nc(Nc2ccccc2F)nc(N2CCCC2)c1[N+](=O)[O-] | 4.5 |
| COCc1c(C(=O)N2CCN(Cc3ccc(C#N)cc3)CC2)oc2ccccc12 | -70.2 |
| CC1CCN(c2ccc(S(=O)(=O)NC3=NCCCCC3)cc2[N+](=O)[O-])CC1 | -11.2 |
| O=C(O)CCC1(c2ccccc2)NC(=O)NC1=O (stereo not drawn) | 2.53 |

| Structure (SMILES) | hERG current change (%, negative = inhibition) at 10uM [%] |
| --- | --- |
| COc1ccc2cnn(-c3ccc(OC(F)(F)F)cc3)c(=O)c2c1OC | -6 |
| COC(=O)C1Cc2c([nH]c3ccccc23)C(C)N1 (stereo not drawn) | -9.61 |
| Cc1cccc(Nc2sc(C(=O)c3cc4cc(Cl)ccc4o3)c(N)c2C#N)c1 | -2.78 |
| CN(C)C(CNC(=O)CCc1nc2cc(Cl)ccc2n(Cc2ccccc2)c1=O)c1ccccc1 (stereo not drawn) | -81.1 |
| O=CN1CCN(C(=O)c2ccc([N+](=O)[O-])cc2)CC1 | -22.3 |
| COc1cccc(CSc2nnc(CSc3nc4nc(C)cc(C)n4n3)s2)c1 | -54.4 |
| O=C(O)c1cccc(S(=O)(=O)N2CC=C(c3ccccc3)CC2)c1 | -4.64 |
| COCCn1c(SCc2nc3ccccc3c(=O)[nH]2)nnc1-c1ccncc1 | -4.64 |
| CCN(CC)c1ccc(CN2CCC(C(=O)NCc3ccc(C)cc3)CC2)cc1.O=C(O)C(=O)O | -65.3 |
| COc1cc(C)ccc1OCCOCCOc1ccc([N+](=O)[O-])cc1 | -54.8 |
| COc1ccc(C(=O)NCCNc2ccc([N+](=O)[O-])cc2)cc1OC | -1.31 |
| O=S(=O)(NCc1ccccn1)c1ccccc1 | -2.19 |
| O=C(COc1ccc(Br)cc1Cl)NC1CCN(Cc2ccccc2)CC1 | -67.3 |
| CCC12CCCN3CCc4c(n(c5ccccc45)C(O)(C(=O)OC)C1)C32 (stereo not drawn) | -28.9 |
| O=C(C1=C[C@@H](c2ccc(C(F)(F)F)cc2)C[C@@H](OCCCCO)O1)N1CCCCCCC1 | -51.3 |
| Cc1cccc(NC(=O)CNC(=O)COc2ccc(-c3ccc(C#N)cc3)cc2)c1C | 4.86 |
| Cc1cccc(NC(=O)CCS(=O)(=O)c2cccc3nonc23)c1C | 7.7 |
| CCn1c(SCC(=O)N/N=C/c2ccccc2OCC(=O)O)nnc1-c1ccc(C)cc1 | 3.57 |
| CC1CC(c2ccccc2)n2nc(NC(=O)c3ccco3)nc2N1 (stereo not drawn) | 24.6 |
| CCOC(=O)c1noc(C)c1C(=O)Nc1nc(C)cc(C)n1 | 11.5 |
| Cc1ccc(N2CC(NS(=O)(=O)c3cc(F)ccc3F)CC2=O)cc1C (stereo not drawn) | -6.74 |
| COc1ccc(CCN2CC(C(=O)NCc3ccc(F)cc3)CC2=O)cc1OC (stereo not drawn) | 2.45 |
| COc1ccc(C(=O)N/C(=C\c2cccs2)C(=O)N2CCN(C)CC2)cc1OC | -56.4 |
| N#Cc1c(SCC(N)=O)nsc1SCc1ccc(Cl)cc1 | -0.34 |
| Cc1cccc(-n2nnc(C(=O)NCc3ccccn3)c2N)c1 | 0.598 |
| O=C(c1ccc(F)c(F)c1)N1CCCc2ccccc21 | 0.0993 |
| COc1ccc(/C=N/NC(=O)c2ccccc2NC(=O)c2ccco2)c(OC)c1 | 15.3 |
